Reference: PubChem BioAssay AID2289 (National Center for Advancing Translational Sciences (NCATS), 2010)
Screen size: about 340,000 compounds; about 3,300 (0.97%) were called active. Roughly 9% stayed inconclusive and do not appear here. Calls come from the whole dose curve; as a rule, active = well fitted inhibition curve with a large enough effect; inconclusive = small, poorly fitted or top-dose-only effect, or effect the other way; inactive = flat fitted curve, though single readings scatter. The list shows a part of the results.

assay: qHTS Assay for Modulators of miRNAs and/or Inhibitors of miR-21; settings: HeLa miR-21-FLuc reporter, luciferase luminescence, 48 h; actives lower the signal; note: nearly all actives have a fitted effect of over 55% in size
Summary of the method: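 HeLa miR-21-FLuc reporter line, endogenous miR-21; 2000 cells/well in DMEM/10% FBS; compound titration up to ~40uM final, 48 h, 37 degree Celsius; luciferase detection reagent, 15 min lysis, CCD luminescence.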
Potency is the fitted concentration of half-maximal effect.

Potency, active:
COc1ccc2c(c1OC)C(=O)OC2Nc1nc(-c2cc3cc(Br)ccc3oc2=O)cs1 (configuration not stated) 5.85 µM
Cc1cc(C(=O)CSc2ncccn2)c(C)n1-c1cccc(F)c1 0.736 µM
COc1cc(O)c2c(=O)c3c(OC)c(O)ccc3oc2c1 13.1 µM
CCn1c(=N)n(CC(=O)c2ccc(Cl)c(Cl)c2)c2ccccc21 6.56 µM
COc1ccc(C(=O)Cn2c(=N)n(C)c3ccccc32)cc1 0.736 µM
CCOc1cc(C2NN=C(c3ccc(C)cc3)S2)ccc1O (configuration not stated) 4.65 µM
COc1ccc(C2NN=C(c3ccc(C)cc3)S2)cc1 (configuration not stated) 1.17 µM
N#C/C(=N\Nc1ccc(Cl)cc1)C(=N)N1CCCCCC1 0.585 µM
Cc1ccc(N/N=C(\C#N)C(=N)N2CCCCC2)cc1 0.521 µM
CCN(CC)C(=N)/C(C#N)=N/Nc1ccc(C)cc1 3.29 µM
N#C/C(=N\Nc1ccc(Br)cc1)C(=N)N1CCOCC1 7.36 µM
N#C/C(=N\Nc1ccccc1)C(=N)N1CCCCCC1 2.07 µM
COc1ccc(N/N=C(\C#N)C(=N)N2CCCCC2)cc1 4.65 µM
Cc1ccc(N/N=C(\C#N)C(=N)N2CCOCC2)cc1 10.4 µM
N#C/C(=N\Nc1ccccc1F)C(=N)N1CCCCC1 1.65 µM
CCN=c1scc(-c2ccco2)n1/N=C/c1ccc(O)cc1 4.14 µM
c1ccc(OCc2nc(-c3cccs3)no2)cc1 13.1 µM
O=[N+]([O-])c1ccccc1OCc1nc(-c2cccs2)no1 2.61 µM
Fc1ccc(OCc2nc(-c3cccs3)no2)cc1 6.56 µM
COc1cc(OC)cc(-c2nc3cc(C)ccc3o2)c1 1.65 µM
COc1ccc(-c2nc3cc([N+](=O)[O-])ccc3o2)cc1 0.293 µM
Cc1ccc2oc(-c3ccccc3)nc2c1 6.56 µM
O=c1c2cn[nH]c2[nH]c(=S)n1-c1ccccc1F 0.927 µM
Nc1c(-c2cccs2)cnc2c(-c3ccc(F)cc3)cnn12 0.329 µM
COc1ccc(-c2cnc3c(-c4ccc(F)cc4)cnn3c2N)cc1 0.521 µM
Nc1c(-c2ccc(Cl)cc2)cnc2c(-c3ccccc3)cnn12 0.414 µM
c1ccc(-c2cc3nccc(-c4ccccn4)n3n2)cc1 3.69 µM
Nc1c(-c2ccc(Cl)cc2)nnn1-c1ccccc1 2.33 µM
Nc1c(-c2ccccc2)cnc2c(-c3ccccc3)cnn12 0.0927 µM
Nc1c(-c2ccc(Cl)cc2)cnc2c(-c3ccc(F)cc3)cnn12 0.585 µM
Nc1c(-c2ccccc2)cnc2cc(-c3ccccc3)nn12 0.414 µM
Nc1c(-c2ccc(Cl)cc2)cnn1-c1ccccc1 1.65 µM
Nc1c(-c2cccc(Cl)c2)cnc2c(-c3ccccc3)cnn12 1.65 µM
CC(=O)Nc1cccc(NC(=O)c2ccc(COc3ccccc3)cc2)c1 1.47 µM
O=C(Nc1ccccc1F)c1ccc(OCc2ccccc2)cc1 5.21 µM
CCOC(=O)C(=O)N(Nc1ccc(C)cc1)c1ccc(C)cc1 9.27 µM
O=C(O)c1ccc(N=NNc2cccc([N+](=O)[O-])c2)cc1 5.85 µM
CCOC(=O)/C(N=Nc1ccc2c(c1)OCO2)=C(\C)O 4.65 µM
CC(=O)/C(N=Nc1ccc2c(c1)OCO2)=C(\C)O 6.56 µM
C/C(=N\NC(=O)COc1ccccc1[N+](=O)[O-])c1cccs1 5.21 µM
C/C(=N\NC(=O)COc1ccccc1)c1cccs1 14.7 µM
Cc1ccn(-c2cccc(-n3ccc(C)n3)n2)n1 2.61 µM
O=C(NCC1CCCO1)C(=O)c1c[nH]c2ccccc12 (configuration not stated) 18.5 µM
O=C(NC1CCCCC1)C(=O)c1c[nH]c2ccccc12 4.14 µM
O=C(Nc1ccccc1)c1cc2n(n1)C(C(F)(F)F)CC(C1CC1)N2 (configuration not stated) 6.56 µM
COc1ccc(Nc2ncnc3sc(C)cc23)cc1 11.7 µM
COc1cccc(Nc2ncnc3ccccc23)c1 2.33 µM
COc1cccc(Nc2ncnc3sc(C)cc23)c1 6.56 µM
COc1ccc(Nc2cc(Nc3cccc(OC)c3)ncn2)cc1 14.7 µM
COc1cccc(Nc2ncnc3sccc23)c1 7.36 µM
Cc1ccc(-c2nc(-c3ccncc3)no2)cc1C 0.585 µM
COc1ccc(-c2nc(-c3ccc(Br)cc3)no2)c(OC)c1 0.585 µM
CSc1ccccc1-c1nc(-c2ccncc2)no1 1.85 µM
COc1ccc(-c2nc(-c3ccncc3)no2)cc1 0.464 µM
Cc1ccc2cc(CCNC(=O)c3ccco3)c(=O)[nH]c2c1 5.85 µM
Nc1ccc2oc(-c3ccccc3Cl)cc(=O)c2c1O 6.56 µM
N#Cc1c(NC(=O)C2CC2)sc2c1CCCCC2 8.26 µM
CCCCCCOC(=O)c1ccc(OC(=O)c2cccnc2)cc1 6.56 µM
O=C1c2ccccc2NC(c2ccccc2O)N1c1ccc(F)cc1 (configuration not stated) 2.93 µM
Cc1ccc(-n2ncc3c(NC4CCCCC4)ncnc32)cc1 0.521 µM
COC(=O)c1ccc(Cn2nnc3sc4c(c3c2=O)CCCC4)cc1 6.56 µM
CCOc1cc(CNC(=O)c2ccc(NC(=O)c3nsc4ccccc34)cc2)ccc1OC 0.585 µM
CCCn1ncc2c(Nc3ccc(C)c(C)c3)ncnc21 4.65 µM
Brc1ccccc1-c1nnc(SCc2nc3ccccc3s2)o1 8.26 µM
O=C(CSc1nnc2ccc3ccccc3n12)c1ccc(F)cc1 9.27 µM
Cc1ccc(-c2nc3ccccc3s2)cc1NC(=S)NC(=O)c1cccc2ccccc12 4.65 µM
c1ccc(C2=NN(c3ccccc3)CC2)cc1 5.21 µM
